Values joined by “and” are separate entries in the source; they are usually repeats but may differ in a detail not shown here. Identical values can stand only once. Records with an inconclusive call do not appear. The source holds several records for some structures; these can differ, active in one and inactive in another. Active and inactive are the calls of the source. Rule for the calls, unless noted: active = hit-call score of the fitted dose curve at least 0.9, where 1 is the maximum; inactive = score below 0.9.
Columns and labels:
CD69, CD69 (gene 969) = test: BSK_LPS_CD69: BioMAP Diversity Plus: LPS Assay for CD69 Biomarker Activity (AID 2284303); settings: primary human HUVEC with PBMC
Outline: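 Human umbilical vein endothelial cells co-cultured with PBMC under LPS stimulation, chemical exposure 24 h; cell-surface CD69 measured by ELISA and fitted in the positive direction versus DMSO.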

[1] = IUF_NPC2c_oligodendrocyte_migration_120hr: Leibniz Research Institute for Environmental Medicine (IUF) 120-hour Neural Progenitor Cell Migration Assay for Oligodendrocyte Migration (NPC2c) (AID 2284297);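 note: O4-positive oligodendrocyte migration distance divided by radial glia migration distance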
Outline: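 Primary hNPC spheres migrating on extracellular matrix, exposed five days to a 7-point dilution series with solvent control. Oligodendrocyte migration was scored by high-content imaging of O4 immunostaining and expressed relative to radial glia distance.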

[2] = IUF_NPC2a_radial_glia_migration_120hr: Leibniz Research Institute for Environmental Medicine (IUF) 120-hour Neural Progenitor Cell Migration Assay for Radial Glia Migration (NPC2a) (AID 2284298)
Outline: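 In this multiplexed test, fetal hNPC spheres migrate radially on poly-D-lysine/laminin in N2 medium (37C, 5% CO2, pH 7.2-7.6) under continuous compound exposure over five days. Migration is scored at 120 h from automated Hoechst nuclear imaging.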

[3] = IUF_NPC2a_radial_glia_migration_72hr: Leibniz Research Institute for Environmental Medicine (IUF) 72-hour Neural Progenitor Cell Migration Assay for Radial Glia Migration (NPC2a) (AID 2284299)
Outline: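 Human fetal neural progenitor spheres (0.3 mm) plated on poly-D-lysine/laminin in N2 differentiation medium and exposed from day 0 at 7 concentrations; radial glia migration distance from sphere edge measured at 72 h on brightfield images, mean of four directions, vs DMSO.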

[4] = IUF_NPC2b_neuronal_migration_120hr: Leibniz Research Institute for Environmental Medicine (IUF) 120-hour Neural Progenitor Cell Migration Assay for Neuron Migration (NPC2b) (AID 2284300)
Outline: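 Neurons identified by TUBB3 immunostaining and Hoechst nuclei; migration distance measured automatically on fixed wells at 120 h, normalized to glia migration. Exposure spanned five days of differentiation in N2 medium, seven test concentrations.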

[5] = IUF_NPC3_neuronal_differentiation_120hr: Leibniz Research Institute for Environmental Medicine (IUF) 120-hour Neuronal Differentiation Assay (NPC3) (AID 2284301)
Outline: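 Single 0.3 mm neurospheres from human fetal cortex were plated in differentiation medium containing test compound. Medium was half-replaced on day 3. After 120 h cells were fixed, immunostained and imaged, and neuronal fraction was scored against DMSO control.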

[6] = IUF_NPC4_neurite_length_120hr: Leibniz Research Institute for Environmental Medicine (IUF) 120-hour Neuronal Morphology Assay for Neurite Length (NPC4) (AID 2284302)
Outline: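 Read-out is mean neurite length in µm of TUBB3-positive neurons, skeletonized from high-content fluorescence images after 120 h. Single 0.3 mm primary human neural progenitor spheres differentiated on poly-D-lysine/laminin under continuous compound exposure; DMSO was baseline.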

[7] = IUF_NPC5_oligodendrocyte_differentiation_120hr: Leibniz Research Institute for Environmental Medicine (IUF) 120-hour Oligodendrocyte Differentiation Assay (NPC5) (AID 2284304; active = hit-call score of the fitted dose curve at least 0.9, where 1 is the maximum;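 note: primary human fetal neural progenitor spheres plated to migrate and differentiate; share of O4-positive cells among Hoechst nuclei found by CNN image analysis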)
Outline: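 Human primary NPC neurospheres migrating and differentiating on laminin for 120 h under continuous compound exposure (serial dilution, solvent control). Endpoint: percent O4+ oligodendrocytes among Hoechst nuclei, detected by CNN image analysis, with DMSO as negative control.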

[8] = IUF_NPC4_neurite_area_120hr: Leibniz Research Institute for Environmental Medicine (IUF) 120-hour Neuronal Morphology Assay for Neurite Area (NPC4) (AID 2284305; active = hit-call score of the fitted dose curve at least 0.9, where 1 is the maximum)
Outline: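 Neurite area is read out as the mean pixel area, excluding nuclei, of skeletonized TUBB3-positive neurons imaged after 120 h. Primary human neural progenitor spheres differentiated on poly-D-lysine/laminin with compound present from day 0. Activity was referenced to DMSO controls.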

[9] = IUF_NPC2-5_cytotoxicity_72hr: Cytotoxicity Assessment at 72 hours in the Leibniz Research Institute for Environmental Medicine (IUF) Neural Progenitor Cell Migration and Differentiation Assay for Cytotoxicity (NPC2-5) (AID 2284306; active = hit-call score of the fitted dose curve at least 0.9, where 1 is the maximum;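 note: LDH release into supernatant measured by resorufin fluorescence marking membrane damage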)
Outline: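 Membrane integrity loss was scored from fluorescence (RFU) of resorufin generated by LDH in culture supernatant, 72 h after dosing. Differentiating human progenitor spheres received seven serial compound concentrations alongside a solvent control.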

[10] = IUF_NPC2-5_cytotoxicity_120hr: Cytotoxicity Assessment at 120 hours in the Leibniz Research Institute for Environmental Medicine (IUF) Neural Progenitor Cell Migration and Differentiation Assay (NPC2-5) (AID 2284307; active = hit-call score of the fitted dose curve at least 0.9, where 1 is the maximum)
Outline: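 Fluorescence (RFU) from LDH-driven resazurin reduction in medium supernatants measured loss of membrane integrity after 120 h of compound exposure of differentiating primary human neural progenitor spheres on an extracellular matrix.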

[11] = IUF_NPC2-5_cell_number_120hr: Cell Number Assessment at 120 hours in the Leibniz Research Institute for Environmental Medicine (IUF) Neural Progenitor Cell Migration and Differentiation Assay (NPC2-5) (AID 2284308);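 note: count of Hoechst-stained nuclei in migration zone around plated human neural progenitor spheres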
Outline: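 Cell number is taken as all Hoechst-positive nuclei detected in the area into which cells migrate out of the sphere, scored at 120 h and referenced to DMSO solvent control, which was kept at no more than 0.1%.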

[12] = IUF_NPC2-5_viability_120hr: Viability Assessment at 120 hours in the Leibniz Research Institute for Environmental Medicine (IUF) Neural Progenitor Cell Migration and Differentiation Assay (NPC2-5) (AID 2284312)
Outline: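 Alamar blue resorufin fluorescence read after 5 days of differentiation, with compound present from day 0 and replenished at day 3. Primary hNPC spheres on laminin-coated plates, 37C; seven concentrations plus solvent control, fitted against DMSO.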

IYD (gene 389434) = test: CCTE_GLTED_hIYD: CCTE's human Iodotyrosine Deiodinase (xIYD) Inhibition Assay, Great Lakes Toxicology and Ecology Division (GLTED) Lab (AID 2284317; active = hit-call score of the fitted dose curve at least 0.9, where 1 is the maximum;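 note: cell-free human IYD enzyme made in baculovirus insect cells; iodide freed from monoiodotyrosine measured by cerium arsenite color change at 420 nm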)
Outline: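 hIYD: baculovirus-expressed human IYD deiodinated monoiodotyrosine for 3 h with test chemical; free iodide was measured by Sandell-Kolthoff absorbance at 420 nm and normalized to MNT and DMSO/NaOH controls.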

[13] = CCTE_Mundy_HCI_iCellGluta_NOG_NeuriteLength: CCTE's Neurite Outgrowth Assay in iCellGluta cells for Neurite Length, Mundy Lab (AID 2284318; active = hit-call score of the fitted dose curve at least 0.9, where 1 is the maximum)
Outline: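 Automated high-content imaging of betaIII-tubulin (Alexa Fluor-488) and Hoechst-stained cells gave neurite length, normalized to the DMSO baseline.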

[14] = VALA_TUBHUV_Agonist_CellCount: Viability Assessment in the VALA Sciences human Umbilical Vein Endothelial Tubule Formation (TUBHUV) Agonism Assay (AID 2284309; active = hit-call score of the fitted dose curve at least 0.9, where 1 is the maximum)
Outline: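 HUVEC co-cultured 1:3 with HDF for 3 days in 10 ng/ml VEGF, then compounds added in VEGF medium for a further 3 days (72 h). Nuclear-stain/CD31 imaging cell count. Positive-direction fit versus 0.1% DMSO vehicle.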

[15] = VALA_TUBHUV_Antagonist_CellCount: Viability Assessment in the VALA Sciences human Umbilical Vein Endothelial Tubule Formation (TUBHUV) Antagonism Assay (AID 2284310; active = hit-call score of the fitted dose curve at least 0.9, where 1 is the maximum)
Outline: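 HUVEC co-cultured with HDF (1:3) 3 days in 10 ng/ml VEGF, then 3 days with compounds in VEGF medium. Fixed, nuclear stain and CD31 immunofluorescence, imaged; cell counts fitted versus 0.1% DMSO, loss of signal read as lower viability.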

[16] = VALA_TUBIPS_Antagonist_TubuleLength: VALA Sciences human iPS-derived Endothelial Tubule Formation (TUBIPS) Antagonist Assay (AID 2284313; active = hit-call score of the fitted dose curve at least 0.9, where 1 is the maximum)
Outline: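 Cells grown 3 days with 10 ng/ml VEGF, then exposed to compounds in VEGF medium for another 3 days. After fixation, nuclear stain and CD31 immunofluorescence imaging gave mean total tubule length against 0.1% DMSO; suramin (100 uM) inhibition control.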

[17] = VALA_MIGHUV2_WoundArea: VALA Sciences human Umbilical Vein Endothelial Cell Migration (MIGHUV) Assay, Area of Scratch Wound after Recovery (AID 2284316; active = hit-call score of the fitted dose curve at least 0.9, where 1 is the maximum)
Outline: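 HUVEC seeded at 9000 cells/well, scratched after 24 h; test chemical added within 30 min, 6-point concentration response in triplicate (0.1% DMSO vehicle). After 24 h wound recovery, cells fixed and Hoechst-stained nuclei in wound area imaged; Cytochalasin D reference control.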

[18] = VALA_TUBIPS_Agonist_TubuleLength: VALA Sciences human iPS-derived Endothelial Tubule Formation (TUBIPS) Agonism Assay (AID 2284311; active = hit-call score of the fitted dose curve at least 0.9, where 1 is the maximum)
Outline: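 Human iPS-derived endothelial cells were exposed to compound for 72 h. Tubule formation was imaged by high-content fluorescence and scored as gain of signal relative to DMSO vehicle (agonist mode).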

Measured: AC50

FC(F)(I)C(F)(F)C(F)(F)C(F)(F)C(F)(F)C(F)(F)I
active: CD69, CD69 (gene 969) 4.49 µM and 40.5 µM and 53.2 µM
inactive: CD69, CD69 (gene 969)

CN1CCC[C@H]1c1cccnc1
not listed: CD69, CD69 (gene 969) | IYD (gene 389434) | [13] | [14] | [15] | [16] | [17] | [18]
inactive: all other assays above

CCCCCCCCCCCCCC[N+](C)(C)C
active: IYD (gene 389434) 88.3 µM

CC#C[C@]1(O)CC[C@H]2[C@@H]3CCC4=CC(=O)CCC4=C3[C@@H](c3ccc(N(C)C)cc3)C[C@@]21C
active: [13] 50 µM
inactive: [1] | [2] | [3] | [4] | [5] | [6] | [7] | [8] | [9] | [10] | [11] | [12] | [13]

CCC(=C(c1ccc(O)cc1)c1ccc(OCCN(C)C)cc1)c1ccccc1
inactive: IYD (gene 389434)

CCCCCCCCCCCCc1ccccc1S(=O)(=O)O
active: [14] 1.98 µM | IYD (gene 389434) 34.4 µM
inactive: [15] | [16] | [17]

OCCC(F)(F)C(F)(F)C(F)(F)C(F)(F)C(F)(F)C(F)(F)F
inactive: CD69, CD69 (gene 969) | [13]

CC(C)(C)c1cccc(C(C)(C)C)c1O
active: IYD (gene 389434) 100 µM

CC(C)(C)c1ccc(O)c(C(C)(C)C)c1
active: IYD (gene 389434) 100 µM

O=C(O)Cc1cc(I)c(Oc2cc(I)c(O)c(I)c2)c(I)c1
inactive: [14] | [18] | [16] | [17]

OCCC(F)(F)C(F)(F)C(F)(F)C(F)(F)C(F)(F)C(F)(F)C(F)(F)C(F)(F)F
inactive: [13]
active: CD69, CD69 (gene 969) 30 µM and 2.1 µM

— PubChem BioAssay (EPA / NIEHS)
